From PubChem
GPT2 inh – GPT2 alanine aminotransferase inhibition. Recombinant GPT2, coupled pyruvate oxidase/HRP Amplex Red fluorescence. Q8TD30. Potency, µM (series often up to 57.7 µM), for inactives: at the highest dose activity change, negative = inhibition, hits mostly inhibitors. 100,000 compounds, 0.25% hits; also: nearly all actives have a fitted effect of over 60% in size
Target sequence (Q8TD30 whole entry, looked up): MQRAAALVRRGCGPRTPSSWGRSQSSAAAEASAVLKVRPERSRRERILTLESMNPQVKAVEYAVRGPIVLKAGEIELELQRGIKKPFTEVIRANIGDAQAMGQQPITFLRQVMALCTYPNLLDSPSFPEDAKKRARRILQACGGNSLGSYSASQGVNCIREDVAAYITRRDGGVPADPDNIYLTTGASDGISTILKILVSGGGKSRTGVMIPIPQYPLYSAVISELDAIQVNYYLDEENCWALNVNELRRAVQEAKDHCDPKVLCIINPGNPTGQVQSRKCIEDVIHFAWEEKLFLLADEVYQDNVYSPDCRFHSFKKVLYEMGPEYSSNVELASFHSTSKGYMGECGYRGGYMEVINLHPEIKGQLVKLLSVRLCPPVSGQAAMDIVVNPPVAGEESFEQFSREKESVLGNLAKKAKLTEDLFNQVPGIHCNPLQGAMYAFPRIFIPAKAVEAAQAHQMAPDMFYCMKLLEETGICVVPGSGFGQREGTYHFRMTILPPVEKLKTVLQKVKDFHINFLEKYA
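Recombinant GPT2 (10ng/uL) with 250uM a-KG and 2mM L-alanine, 30 min at room temperature, in HEPES pH 7.5 buffer. Pyruvate detected by pyruvate oxidase/HRP/Amplex Red fluorescence after 30 min in the dark; AOA (50uM) as positive control.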
HEK cytotox – HEK 293 cell cytotoxicity | HEK 293 viability, ATP luminescence (CellTiter-Glo), 48-72 h | Potency, µM (highest dose often 115 µM), for inactives: at the top dose activity change, negative = cytotoxicity, usual class: inhibitors | 94,000 compounds, 6.6% hits; also: nearly all actives have a fitted effect of over 60% in size
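Read-out: CellTiter-Glo ATP luminescence. Cells: HEK 293, 250 cells/well. Exposure: 48 or 72 hr, 37 degree Celsius.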
3T3 cytotox – cytotoxic compounds in NIH 3T3 cells | NIH 3T3 viability, CellTiter-Glo ATP luminescence, 48-72 h | Potency, µM (series often up to 96.7 µM), for inactives: at the top dose activity change, negative = cytotoxicity, usual class: inhibitors | AID 1345082 | 94,000 compounds, 4.3% hits; also: nearly all actives have a fitted effect of over 55% in size
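NIH 3T3 cells at 400 cells/well received 23 nL of compound by pintool and were incubated 48 or 72 h at 37 °C. Viability was read as ATP-coupled CellTiter-Glo luminescence.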
FLuc inh – inhibitors of firefly (Photinus pyralis) luciferase. P08659. purified P. pyralis luciferase, luminescence, biochemical. Potency, µM (series often up to 115 µM), usual class: inhibitors. 76,000 compounds, 2.5% hits; also: nearly all actives have a fitted effect of over 65% in size
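Cell-free enzyme assay, 10nM P. pyralis luciferase, luciferin and ATP each at 10uM. Inhibition profiled over a 6-point titration, read as luminescence.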
NPR1 antag – antagonists of human natriuretic peptide receptor Npr1; HEK293 hNpr1 GloSensor cGMP, ANP-stimulated luminescence; 76,000 compounds, 1.6% hits; Potency, µM (doses to about 46.3 µM), for inactives: at the highest dose activity change, negative = inhibition, most hits filed as inhibitors; calls by dose curve; also: nearly all actives have a fitted effect of over 60% in size
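HEK293 cells stably expressing human Npr1 and cGMP GloSensor pGS-40F, loaded 2 h with 2% GloSensor reagent, given compound 30 min at room temperature. Luminescence read before and 20 min after 0.1 nM hNppA.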
Active calls of the source: *; i = inactive; ? = inconclusive; · = no result given; [ ] = remark or other dose. Most compounds without a hit are left out; they make up all but 10% or so of the library. Unless noted, calls follow the shape of the dose curve; as a rule, active = well fitted curve in the direction sought with a large enough effect; inconclusive = small, poorly fitted or top-dose-only effect, or another doubt; inactive = no such curve, though single readings can be large; an effect the other way counts as inactive or inconclusive. % is scaled to controls: 0 for no effect and ±100 for the full control effect; potency is read from the fitted curve at half-maximal effect.

SMILES	GPT2 inh	HEK cytotox	3T3 cytotox	FLuc inh	NPR1 antag
COCCC1(NC(=O)NCc2ccc(C)cc2)CCN(S(C)(=O)=O)CC1	i	-3.4%	-10.6%	·	·
O=C(NCCCc1ccccc1)c1cc(-c2ccccc2)c2nncn2n1	-3.1%	44.7µM*	?	·	·
CCn1nccc1C(=O)N1CCC2(CC1)CC(N(Cc1ccccc1)C1CC1)CCO2 (configuration not stated)	i	44.7µM*	-21.2%	i	-29.2%
CC(C(=O)N1CCCN(c2cc(-c3ccccc3)[nH]n2)CC1)c1ccccc1 (configuration not stated)	?	?	?	i	-18.8%
COc1ccccc1CCC(=O)N1CCC(Cc2nc(-c3ccccc3)no2)CC1	?	?	?	i	?
CC(=O)Nc1ccc(CNC[C@H]2Cn3cc(-c4ccc(C)cc4)nc3CO2)cc1	i	?	?	70.8µM*	5.1%[70.6 µM]
COCC[C@]1(O)CCN(Cc2cc(F)ccc2-n2cccn2)C[C@H]1C	-6.4%	?	1.6%	i	-14.2%
O=C(NC1CCCN(CCn2nc3n(c2=O)CCCC3)C1)c1ccc(C(F)(F)F)cc1 (configuration not stated)	·	4.6%	-15.7%	·	·
COc1ccc(-c2ccc3ncc(Nc4cccc(F)c4)n3n2)cc1OC	-21.0%[88.5 µM]	63.1µM*	?	i	4.4%[70.6 µM]
Cn1ccc2c(C(=O)NCC3CCC(=O)N3)nc(-c3ccccc3O)cc21 (configuration not stated)	1.4%[88.5 µM]	?	39.8µM*	i	0.2%[70.6 µM]
Cc1c(-c2ccc(F)cc2)[nH]c2ccc(CNC(=O)c3cnn(C)c3)cc12	-13.9%	39.8µM*	?	25.1µM*	?
COc1ccc(-c2cc(C(=O)NCc3cccc(C(F)(F)F)c3)c3cnn(C)c3n2)cc1	2.7%	35.5µM*	31.6µM*	·	·
CC(C)NC(=O)C1CCCN(Cc2cccc(-c3ccsc3)c2)C1 (configuration not stated)	·	44.7µM*	?	·	·
O=C1Nc2ccccc2CN(CC2CCOCC2)C12CCNCC2	i	i	4.0%	·	·
Cc1ccc2c(n1)OC1(CCCC1)CN(CC1CC1)C2=O	-0.4%[27.3 µM]	?	-15.4%[46.1 µM]	·	·
Cc1ccc(N2C(=S)N[C@H]3[C@@H](O)[C@H](O)C[C@@H](C(=O)N4CCCCC4)[C@H]32)cc1	-17.3%[88.5 µM]	i	i	15.8µM*	3.2%[70.6 µM]
CCc1[nH]c2ccc(CNC(=O)c3coc(CN4CCOCC4)c3)cc2c1C	i	-26.4%	-13.3%	31.6µM*	1.8%
Cn1cccc1-c1noc(C2CCN(C(=O)NC(C)(C)C)CC2)n1	-3.0%	?	-37.3%	·	·
CC(=O)N(C1CC1)C1CCOC2(CCN(C(=O)CCCc3ccccc3)CC2)C1 (configuration not stated)	i	?	-21.3%	28.2µM*	2.0%
O=C(NC1CC1)c1ccccc1OC1CN(Cc2cc(F)c(F)c(F)c2)C1	i	?	?	i	-9.8%
CCc1ccc(N2CC(c3noc(-c4cccc(OC)c4OC)n3)CC2=O)cc1 (configuration not stated)	i	79.4µM*	28.2µM*	i	2.7%
CC(C)(C)C(=O)N1CCN(c2ccnc3ccnn23)CC1	i	2.1%[172 µM]	-0.2%[138 µM]	·	·
CN1CCN(c2ccc(-c3nccc4c(=O)cc(N(C)c5ccccc5)oc34)cn2)CC1	-15.2%[88.5 µM]	?	?	?	-1.3%[70.6 µM]
O=C(NCCc1ccccc1)c1cc(-c2ccsc2)c2nncn2n1	2.5%	39.8µM*	?	·	·
O=C1CC(c2ccccc2)N(Cc2cn[nH]c2-c2cccs2)CCCCCN1 (configuration not stated)	i	79.4µM*	?	i	-0.7%
SMILES	GPT2 inh	HEK cytotox	3T3 cytotox	FLuc inh	NPR1 antag
CCOc1ccccc1CN1CCO[C@@H](COC)[C@@H]1c1ccccc1	-0.3%	39.8µM*	-27.4%	·	·
COc1ccc(-c2cc(N3CCCN(C(=O)c4ccc(Br)cc4)CC3)n[nH]2)cc1	-10.1%	?	?	i	-5.6%
COCC(=O)N1CCC(N2C(=O)c3c(c(C)nn3-c3ccccc3)C2C2CC2)C1 (configuration not stated)	·	-19.8%	?	·	·
Cc1cccc(C(=O)NC2CCN(c3cc(-c4cccs4)[nH]n3)C2)c1 (configuration not stated)	?	?	?	i	-16.5%
COc1cccc2sc(NC(=O)c3ccc4c(c3)OCCN(C3CCC3)C4)nc12	1.8%[88.5 µM]	31.6µM*	?	?	?
CCN1CCN(Cc2cc(C)cc(CN(C)Cc3ncc(C)[nH]3)c2C)CC1	i	?	-25.9%	39.8µM*	-1.8%
COc1ccc(CC2CCN(C(=O)c3c(C)noc3-c3ccc4c(c3)OCO4)CC2)cc1	1.9%	35.5µM*	25.1µM*	i	?
Cc1noc(C)c1-c1cc2c(cc(C)n2CCN(C)C)c(-c2ccccc2O)n1	-8.9%[88.5 µM]	44.7µM*	31.6µM*	i	0.5%[70.6 µM]
O=C(NCC(=O)N1CCCCC1)c1ccc(-c2cnc3ccccc3c2)cc1	-23.1%	44.7µM*	?	·	·
COc1cccc(Nc2ncc3c(n2)C(C)(C(=O)NC2CCOCC2)CC3)c1 (configuration not stated)	4.5%[88.5 µM]	89.1µM*	39.8µM*	i	-5.0%[70.6 µM]
COc1ccnc(N2CCC(CO)(Cc3ccccc3C(F)(F)F)CC2)n1	?	?	?	i	-7.4%
Cn1ncc2c(N3CCN(S(N)(=O)=O)CC3)nc(-c3cccnc3)nc21	0.2%	?	39.8µM*	i	4.6%
O=C1COc2ccc(OCC3CC3)nc2CN1Cc1ccc(C(F)(F)F)cc1	?	79.4µM*	79.4µM*	i	-9.1%[70.6 µM]
CN(C)C(=O)N1CCN(Cc2ccccc2-c2ccccc2F)CC1	-1.8%	?	?	·	·
O=C(NCc1nnc2c(-c3nc(C4CC4)no3)cccn12)c1nccc2ccccc12	-6.6%	?	44.7µM*	i	-12.6%
C=CCO[C@@H]1CCN2C(=O)c3cc(-c4ccc(F)cc4F)ccc3NC(=O)[C@H]12	0.7%[88.5 µM]	112µM*	-13.4%[174 µM]	i	-1.2%[70.6 µM]
CC(C)CNc1ccc2c(n1)C(C)(C(=O)NCc1ccco1)CN(Cc1ccccc1)C2 (configuration not stated)	1.9%[88.5 µM]	50.1µM*	39.8µM*	i	-16.8%[70.6 µM]
Cn1nccc1C(=O)N1CCC2(CC1)CC(N(Cc1ccccc1)C1CC1)CCO2 (configuration not stated)	i	?	-6.5%	i	-16.6%
